The values below come from PubChem BioAssay (NCI).

About 83,000 compounds went through this panel and 20% of them were active in at least one assay; those are over-represented in the sample as a whole.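 Single-dose data. Exposure time 48 hours. Values below 10 considered active.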 Activity calls are given as the source filed them.

This test deals with HL-60(TB) leukemia. The test can be described thus: NCI-60 one-dose screen, 48 h (100 = growth as untreated, 0 = no growth, -100 = all killed). The settings on record: 10 µM unless noted.
Take `Cn1cc(-c2csc(-c3c[nH]c4ccccc34)n2)c2cccnc21`: the growth was 11.5% (inactive).
For `Cc1c(Cc2ccccc2)c(=O)oc2c(C)c(OCc3n[nH]c(=S)o3)ccc12`, the growth was 69.7% (inactive).
The same measure for `NC1=NC(=O)C(c2ccccc2)(c2ccccc2)S1`: 97.9% (inactive).
As for `N#CC1C(C#N)C2c3ccccc3C=CN2C1C(=O)c1ccc(Br)cc1` (stereo not given), the growth is 101% (inactive).
On to `Cn1c2c(c3ccc(Cl)cc31)-n1cccc1C2=O`, for which the growth is 64.9% (inactive).
Take `COc1ccc2c(c1)sc1nc(-c3ccc(Br)cc3)cn12`: the growth is 80.7% (inactive).
For `N=C(N)c1ccc(-c2ccc(-c3cc(F)cc(F)c3)o2)nc1`, the growth is 97.7% (inactive).
`CCn1cc(C(=O)N/N=C/c2cccs2)c(=O)c2cc(F)c(N3CCNC(C)C3)c(F)c21` (stereo not given): the growth was 105% (inactive).
For `CCOC(=O)c1sc(Nc2ccc(Cl)cc2)nc1C`, the growth is 27.2% (inactive).
The value for `O=C(CCCCC(=O)N/N=C\c1ccccc1O)N/N=C\c1ccccc1O` was 4.44% (active).
For the compound `Cc1cccc(Cl)c1NC(=O)c1ccc2nc(NC(=O)NCCN(C)C)sc2c1`, the growth is 115% (inactive).
As for `O=C(c1nn(-c2ccccc2)c2c1CC(NCc1ccc(F)cc1)CC2)N1CCCCC1` (stereo not given), the growth was 86.6% (inactive).
The value for `Cc1ccc2nc(SCC(=O)Nc3ccc(-c4nc5ccccc5s4)c(Cl)c3)[nH]c2c1` was 111% (inactive); that for `COc1cc(-c2nc(-c3nnc(-c4ccc(F)c(Cl)c4)o3)c3ccccn23)cc(OC)c1OC` was 56.4% (inactive).
The value for `CCc1ccc(C(=O)/C=C/C23c4ccccc4C(c4ccccc42)C2C(=O)NC(=O)C23)cc1` (stereo not given) was -12.3% (active).
